Consider 18 compounds from PubChem BioAssay (EPA / NIEHS).

One may read the AC50 as the concentration giving half of the maximal activity seen.

SMILES strings stand for the structures. Activity calls are given as the source filed them. How the source made its calls: active means hit-call score of the fitted dose curve at least 0.9, where 1 is the maximum; inactive means score below 0.9.

Read-out in the test: Monokine induced gamma interferon (MIG), CXCL9 (gene 4283)
Nature of the test: BSK_CASM3C_MIG: BioMAP Diversity Plus: CASM3C Assay for Monokine induced gamma interferon (MIG) Biomarker Activity (AID 2283048).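 Further: MIG protein level measured by ELISA.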 As to conditions: primary human coronary artery smooth muscle cells; actives raise or lower the signal.
As to `CCN(Cc1cccc(S(=O)(=O)O)c1)c1ccc(C(=C2C=CC(=[N+](CC)Cc3cccc(S(=O)(=O)O)c3)C=C2)c2ccccc2S(=O)(=O)[O-])cc1`, the result was inactive.
Still for that read-out and setting: under `CCCCOC(=O)CC(CC(=O)OCCCC)(OC(C)=O)C(=O)OCCCC` stands “inactive”.
`O=c1c(-c2ccc(O)cc2)coc2cc(O)cc(O)c12`: the result was inactive.
As to `CN(C)C(=O)C1(N2CCCCC2)CCN(CC[C@@]2(c3ccc(Cl)c(Cl)c3)CN(C(=O)c3ccccc3)CCO2)CC1`, the AC50 is 29.9 µM (active).
Consider `CCCCOC(=O)c1ccc(O)cc1`, for which the result was inactive.
Still for that read-out and setting: under `O=C1CCC(C2CCCCC2)CC1` stands “inactive”; under `CCO[Si](CCCNC(N)=O)(OCC)OCC`, “inactive”.
As to `CCCCCCCCCCCCO`, the AC50 was 31.3 µM (active).
Regarding `C[C@]12CC[C@@H]3c4ccc(O)cc4CC[C@H]3[C@@H]1CCC2=O`, the result was inactive.
On to `CC/C(=C(/CC)c1ccc(O)cc1)c1ccc(O)cc1`, for which the outcome was inactive.
Consider `CCCCCc1ccc(N)cc1`, for which the outcome was inactive.
On the same count and under the same terms, next, `CN1C(=O)CC[C@H]1c1cccnc1`: “inactive”; `O=C(O)Cc1cc(I)c(Oc2ccc(O)c(I)c2)c(I)c1`: “inactive”.
With `CCCCCCCCCCCC[N+](C)(C)C`, the AC50 was 33.3 µM (active).
As for `CCCCCCCCCC(=O)O`, the outcome was inactive.
For the compound `Cc1cc(F)ccc1-c1cc(N2CC[C@@H](O)[C@H]2CO)ncc1N(C)C(=O)C(C)(C)c1cc(C(F)(F)F)cc(C(F)(F)F)c1`, the AC50 was 30.1 µM (active).
For the compound `CC(C)(C)c1csc(-c2cc3cc(OCc4ccccc4CC(=O)O)ccc3o2)n1`, the result was inactive.
The same measure, in the same setting: under `CC(=O)N1CCN(c2ccc(OC[C@H]3CO[C@](Cn4ccnc4)(c4ccc(Cl)cc4Cl)O3)cc2)CC1` stands “inactive”.
